From the supplement of paper PMC11732987, “Enantioselective OTUD7B fragment discovery through chemoproteomics screening and high-throughput optimisation” (Communications Chemistry, 2025)

Key:
Experiment in all cases: log2 ratio of Biotin-Ahx-Ub-VS probe labelling (fragment/DMSO); higher = less target engagement (more negative = stronger competition), active = hit call of the paper (q ≤ 0.05, log2 ratio ≤ -1)
Settings in all cases: compound concentration: 200 uM; treatment time: 3 h
USP42 = biological target: T1, USP42 (UniProt Q9H9J4)
T1 sequence (whole entry): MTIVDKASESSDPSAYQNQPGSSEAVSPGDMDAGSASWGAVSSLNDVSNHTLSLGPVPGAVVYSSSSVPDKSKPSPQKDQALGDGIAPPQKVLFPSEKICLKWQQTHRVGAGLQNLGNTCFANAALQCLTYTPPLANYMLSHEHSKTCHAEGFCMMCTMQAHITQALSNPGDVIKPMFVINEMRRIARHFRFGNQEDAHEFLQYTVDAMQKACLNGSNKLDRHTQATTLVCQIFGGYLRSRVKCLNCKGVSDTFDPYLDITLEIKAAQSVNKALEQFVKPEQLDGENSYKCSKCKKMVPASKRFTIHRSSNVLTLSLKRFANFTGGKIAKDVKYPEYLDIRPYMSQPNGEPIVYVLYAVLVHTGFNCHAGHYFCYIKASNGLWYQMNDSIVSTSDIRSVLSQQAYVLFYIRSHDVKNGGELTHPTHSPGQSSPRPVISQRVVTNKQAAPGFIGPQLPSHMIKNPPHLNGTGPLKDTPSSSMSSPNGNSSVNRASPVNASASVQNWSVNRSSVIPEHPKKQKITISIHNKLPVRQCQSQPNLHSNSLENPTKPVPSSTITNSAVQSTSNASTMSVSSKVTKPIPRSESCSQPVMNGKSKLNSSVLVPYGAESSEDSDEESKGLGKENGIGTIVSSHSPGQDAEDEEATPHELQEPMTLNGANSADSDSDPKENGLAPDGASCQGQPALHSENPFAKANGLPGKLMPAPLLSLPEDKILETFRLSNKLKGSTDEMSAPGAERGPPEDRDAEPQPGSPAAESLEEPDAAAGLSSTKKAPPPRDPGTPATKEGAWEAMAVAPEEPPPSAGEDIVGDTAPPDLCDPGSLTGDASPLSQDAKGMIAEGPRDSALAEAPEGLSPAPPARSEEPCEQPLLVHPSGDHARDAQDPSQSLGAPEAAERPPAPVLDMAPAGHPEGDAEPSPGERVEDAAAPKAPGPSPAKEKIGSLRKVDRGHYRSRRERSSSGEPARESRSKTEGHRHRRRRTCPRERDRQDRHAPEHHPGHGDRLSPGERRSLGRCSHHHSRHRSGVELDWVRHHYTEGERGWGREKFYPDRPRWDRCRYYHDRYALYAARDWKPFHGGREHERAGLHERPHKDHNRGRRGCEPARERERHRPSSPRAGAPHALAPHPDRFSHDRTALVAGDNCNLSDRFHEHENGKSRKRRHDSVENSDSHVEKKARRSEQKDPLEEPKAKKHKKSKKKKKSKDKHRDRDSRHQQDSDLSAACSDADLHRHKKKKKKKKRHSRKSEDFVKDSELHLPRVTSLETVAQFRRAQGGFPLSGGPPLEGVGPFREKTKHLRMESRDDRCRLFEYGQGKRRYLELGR
Outline: (§1)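 HEK293T lysate (495 µg per sample, in Tris/CHAPS/IGEPAL buffer with protease inhibitors) was exposed in triplicate for 3 h to fragment at 200 µM or to vehicle, then to Biotin-Ahx-Ub-VS at 0.5 µM final for 1 h. Labelled DUBs were enriched on NeutrAvidin, digested with LysC and trypsin, and analysed by diaPASEF LC-MS/MS. Spectronaut label-free quantities were normalised to the global median, and values are average log2 ratios of fragment over vehicle from an unpaired t-test. Only proteins with ≥2 unique peptides were used.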

USP46 = USP46 (UniProt P62068)
Chain of USP46 (P62068 whole entry): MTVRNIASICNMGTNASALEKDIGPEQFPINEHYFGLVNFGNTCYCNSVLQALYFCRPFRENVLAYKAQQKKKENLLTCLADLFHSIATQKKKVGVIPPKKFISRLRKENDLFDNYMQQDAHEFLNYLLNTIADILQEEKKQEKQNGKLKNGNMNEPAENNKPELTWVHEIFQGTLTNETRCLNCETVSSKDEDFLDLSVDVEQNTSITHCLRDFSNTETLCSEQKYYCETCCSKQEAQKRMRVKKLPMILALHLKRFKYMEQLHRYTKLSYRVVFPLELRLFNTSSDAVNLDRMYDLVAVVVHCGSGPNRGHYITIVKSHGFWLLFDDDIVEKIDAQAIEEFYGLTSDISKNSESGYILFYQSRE
Outline: as §1

USP47 = biological target: T2, USP47 (UniProt Q96K76)
T2 sequence (whole entry): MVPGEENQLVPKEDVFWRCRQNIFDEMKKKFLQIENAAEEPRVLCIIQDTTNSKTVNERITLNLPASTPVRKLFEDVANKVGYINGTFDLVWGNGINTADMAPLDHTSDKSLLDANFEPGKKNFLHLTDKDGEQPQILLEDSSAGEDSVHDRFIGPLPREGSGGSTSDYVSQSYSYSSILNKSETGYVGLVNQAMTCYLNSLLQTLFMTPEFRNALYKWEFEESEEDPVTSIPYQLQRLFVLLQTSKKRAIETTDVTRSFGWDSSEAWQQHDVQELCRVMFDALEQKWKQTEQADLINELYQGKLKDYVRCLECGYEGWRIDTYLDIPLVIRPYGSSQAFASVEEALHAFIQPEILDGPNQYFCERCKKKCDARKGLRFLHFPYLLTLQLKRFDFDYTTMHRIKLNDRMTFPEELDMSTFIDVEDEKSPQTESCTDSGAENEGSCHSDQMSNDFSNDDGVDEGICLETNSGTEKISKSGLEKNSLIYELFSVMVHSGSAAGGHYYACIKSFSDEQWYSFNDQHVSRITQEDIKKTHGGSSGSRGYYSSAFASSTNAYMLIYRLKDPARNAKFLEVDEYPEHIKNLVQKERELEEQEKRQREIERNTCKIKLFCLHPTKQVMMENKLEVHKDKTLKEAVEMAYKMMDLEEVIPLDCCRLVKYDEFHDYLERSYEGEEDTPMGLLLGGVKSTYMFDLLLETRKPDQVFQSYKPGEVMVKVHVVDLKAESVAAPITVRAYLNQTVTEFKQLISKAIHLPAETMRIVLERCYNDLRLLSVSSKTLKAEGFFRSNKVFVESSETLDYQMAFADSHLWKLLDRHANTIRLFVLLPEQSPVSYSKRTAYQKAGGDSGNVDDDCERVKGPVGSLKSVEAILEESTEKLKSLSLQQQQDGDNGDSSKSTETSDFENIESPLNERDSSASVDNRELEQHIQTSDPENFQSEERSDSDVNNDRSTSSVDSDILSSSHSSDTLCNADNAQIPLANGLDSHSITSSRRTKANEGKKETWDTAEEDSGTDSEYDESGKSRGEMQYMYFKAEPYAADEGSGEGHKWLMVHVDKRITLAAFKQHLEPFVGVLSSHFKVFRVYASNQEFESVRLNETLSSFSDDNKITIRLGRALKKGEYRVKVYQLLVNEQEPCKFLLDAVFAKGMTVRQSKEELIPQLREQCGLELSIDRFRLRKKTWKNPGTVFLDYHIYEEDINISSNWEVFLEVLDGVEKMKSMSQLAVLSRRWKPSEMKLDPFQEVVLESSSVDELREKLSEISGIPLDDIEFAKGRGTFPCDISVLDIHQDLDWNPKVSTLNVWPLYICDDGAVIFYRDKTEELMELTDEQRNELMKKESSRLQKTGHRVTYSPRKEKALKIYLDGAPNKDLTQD
Outline: as §1

USP48 = biological target: T3, USP48 (UniProt Q86UV5)
T3 sequence (whole entry): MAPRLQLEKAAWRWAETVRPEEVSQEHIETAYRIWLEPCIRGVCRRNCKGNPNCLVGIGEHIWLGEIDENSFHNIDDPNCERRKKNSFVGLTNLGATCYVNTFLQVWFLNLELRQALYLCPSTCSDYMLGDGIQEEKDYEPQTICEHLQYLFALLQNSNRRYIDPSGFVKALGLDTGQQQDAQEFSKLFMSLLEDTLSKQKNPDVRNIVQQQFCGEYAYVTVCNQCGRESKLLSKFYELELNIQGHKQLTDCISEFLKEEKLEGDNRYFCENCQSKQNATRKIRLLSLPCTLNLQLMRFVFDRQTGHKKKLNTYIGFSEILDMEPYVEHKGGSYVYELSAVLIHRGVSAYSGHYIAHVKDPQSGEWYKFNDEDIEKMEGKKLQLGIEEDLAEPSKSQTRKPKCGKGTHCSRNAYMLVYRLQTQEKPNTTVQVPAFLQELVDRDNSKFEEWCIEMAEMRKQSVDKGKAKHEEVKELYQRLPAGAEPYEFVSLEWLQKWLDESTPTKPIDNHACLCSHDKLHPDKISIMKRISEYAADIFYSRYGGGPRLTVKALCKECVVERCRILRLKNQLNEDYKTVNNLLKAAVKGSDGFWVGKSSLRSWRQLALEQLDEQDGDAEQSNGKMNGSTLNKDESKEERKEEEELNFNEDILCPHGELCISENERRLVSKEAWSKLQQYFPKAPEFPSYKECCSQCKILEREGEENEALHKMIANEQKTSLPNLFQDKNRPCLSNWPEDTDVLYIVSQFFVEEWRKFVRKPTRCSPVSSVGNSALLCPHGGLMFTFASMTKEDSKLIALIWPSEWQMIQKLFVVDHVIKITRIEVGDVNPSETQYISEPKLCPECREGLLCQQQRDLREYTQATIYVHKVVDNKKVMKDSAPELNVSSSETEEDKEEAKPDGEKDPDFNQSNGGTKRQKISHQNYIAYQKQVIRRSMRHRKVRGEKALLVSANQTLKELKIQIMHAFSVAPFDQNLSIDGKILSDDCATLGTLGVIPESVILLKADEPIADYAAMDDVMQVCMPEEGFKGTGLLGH
Outline: as §1

USP5 = biological target: T4, USP5 (UniProt P45974)
T4 sequence (whole entry): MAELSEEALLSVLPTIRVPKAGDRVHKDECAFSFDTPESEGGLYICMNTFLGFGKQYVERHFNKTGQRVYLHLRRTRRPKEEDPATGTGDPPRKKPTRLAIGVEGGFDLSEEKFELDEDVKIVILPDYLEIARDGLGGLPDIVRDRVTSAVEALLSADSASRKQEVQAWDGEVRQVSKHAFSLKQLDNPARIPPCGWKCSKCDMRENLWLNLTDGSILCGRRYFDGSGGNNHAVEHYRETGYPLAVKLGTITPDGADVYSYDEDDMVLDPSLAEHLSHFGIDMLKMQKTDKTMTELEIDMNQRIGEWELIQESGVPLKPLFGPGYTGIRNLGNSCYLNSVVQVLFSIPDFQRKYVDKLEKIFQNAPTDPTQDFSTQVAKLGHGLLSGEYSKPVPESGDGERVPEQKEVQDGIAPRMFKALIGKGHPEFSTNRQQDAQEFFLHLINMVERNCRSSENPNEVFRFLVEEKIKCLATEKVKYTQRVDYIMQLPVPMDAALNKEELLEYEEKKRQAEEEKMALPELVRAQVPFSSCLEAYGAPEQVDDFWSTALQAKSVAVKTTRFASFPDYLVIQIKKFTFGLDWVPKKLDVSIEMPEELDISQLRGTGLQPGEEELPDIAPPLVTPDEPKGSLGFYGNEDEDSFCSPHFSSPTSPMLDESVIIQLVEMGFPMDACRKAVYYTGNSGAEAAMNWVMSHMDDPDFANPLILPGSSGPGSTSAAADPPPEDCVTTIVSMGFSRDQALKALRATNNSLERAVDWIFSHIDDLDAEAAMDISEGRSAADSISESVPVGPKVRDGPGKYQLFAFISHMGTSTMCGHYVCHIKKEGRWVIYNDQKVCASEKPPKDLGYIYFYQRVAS
Outline: as §1

USP54 = USP54 (UniProt Q70EL1)
Outline: as §1

USP7 = USP7 (UniProt Q93009)
Chain of USP7 (Q93009 whole entry, looked up): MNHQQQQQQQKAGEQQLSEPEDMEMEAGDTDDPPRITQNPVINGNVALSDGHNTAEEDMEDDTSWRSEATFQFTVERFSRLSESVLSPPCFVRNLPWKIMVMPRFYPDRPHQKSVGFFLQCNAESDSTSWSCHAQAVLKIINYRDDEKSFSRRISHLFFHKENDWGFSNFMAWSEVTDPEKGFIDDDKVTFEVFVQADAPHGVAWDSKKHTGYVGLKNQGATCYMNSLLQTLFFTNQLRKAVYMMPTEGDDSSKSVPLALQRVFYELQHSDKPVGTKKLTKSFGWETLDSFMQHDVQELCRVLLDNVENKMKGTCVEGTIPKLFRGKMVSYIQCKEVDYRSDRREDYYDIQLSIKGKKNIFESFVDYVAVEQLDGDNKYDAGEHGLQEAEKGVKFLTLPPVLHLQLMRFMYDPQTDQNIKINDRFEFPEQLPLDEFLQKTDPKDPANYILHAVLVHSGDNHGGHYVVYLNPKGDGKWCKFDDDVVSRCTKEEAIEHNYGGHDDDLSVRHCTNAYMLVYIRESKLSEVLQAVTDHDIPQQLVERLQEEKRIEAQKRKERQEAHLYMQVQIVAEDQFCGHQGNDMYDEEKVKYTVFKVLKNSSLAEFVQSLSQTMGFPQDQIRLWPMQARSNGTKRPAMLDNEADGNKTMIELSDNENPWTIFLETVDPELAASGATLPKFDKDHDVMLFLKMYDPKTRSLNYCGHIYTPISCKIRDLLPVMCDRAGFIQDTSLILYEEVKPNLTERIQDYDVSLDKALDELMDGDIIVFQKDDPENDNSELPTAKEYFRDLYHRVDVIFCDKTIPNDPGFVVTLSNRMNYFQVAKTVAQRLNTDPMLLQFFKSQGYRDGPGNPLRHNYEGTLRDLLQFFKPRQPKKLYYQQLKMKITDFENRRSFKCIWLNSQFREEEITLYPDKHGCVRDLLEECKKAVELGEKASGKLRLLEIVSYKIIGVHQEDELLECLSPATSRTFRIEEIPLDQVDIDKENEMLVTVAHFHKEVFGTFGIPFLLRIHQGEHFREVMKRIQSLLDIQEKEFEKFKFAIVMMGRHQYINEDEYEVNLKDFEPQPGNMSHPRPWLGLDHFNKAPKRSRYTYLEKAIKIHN
Outline: as §1

USP8 = biological target: T5, USP8 (UniProt P40818)
T5 sequence (whole entry): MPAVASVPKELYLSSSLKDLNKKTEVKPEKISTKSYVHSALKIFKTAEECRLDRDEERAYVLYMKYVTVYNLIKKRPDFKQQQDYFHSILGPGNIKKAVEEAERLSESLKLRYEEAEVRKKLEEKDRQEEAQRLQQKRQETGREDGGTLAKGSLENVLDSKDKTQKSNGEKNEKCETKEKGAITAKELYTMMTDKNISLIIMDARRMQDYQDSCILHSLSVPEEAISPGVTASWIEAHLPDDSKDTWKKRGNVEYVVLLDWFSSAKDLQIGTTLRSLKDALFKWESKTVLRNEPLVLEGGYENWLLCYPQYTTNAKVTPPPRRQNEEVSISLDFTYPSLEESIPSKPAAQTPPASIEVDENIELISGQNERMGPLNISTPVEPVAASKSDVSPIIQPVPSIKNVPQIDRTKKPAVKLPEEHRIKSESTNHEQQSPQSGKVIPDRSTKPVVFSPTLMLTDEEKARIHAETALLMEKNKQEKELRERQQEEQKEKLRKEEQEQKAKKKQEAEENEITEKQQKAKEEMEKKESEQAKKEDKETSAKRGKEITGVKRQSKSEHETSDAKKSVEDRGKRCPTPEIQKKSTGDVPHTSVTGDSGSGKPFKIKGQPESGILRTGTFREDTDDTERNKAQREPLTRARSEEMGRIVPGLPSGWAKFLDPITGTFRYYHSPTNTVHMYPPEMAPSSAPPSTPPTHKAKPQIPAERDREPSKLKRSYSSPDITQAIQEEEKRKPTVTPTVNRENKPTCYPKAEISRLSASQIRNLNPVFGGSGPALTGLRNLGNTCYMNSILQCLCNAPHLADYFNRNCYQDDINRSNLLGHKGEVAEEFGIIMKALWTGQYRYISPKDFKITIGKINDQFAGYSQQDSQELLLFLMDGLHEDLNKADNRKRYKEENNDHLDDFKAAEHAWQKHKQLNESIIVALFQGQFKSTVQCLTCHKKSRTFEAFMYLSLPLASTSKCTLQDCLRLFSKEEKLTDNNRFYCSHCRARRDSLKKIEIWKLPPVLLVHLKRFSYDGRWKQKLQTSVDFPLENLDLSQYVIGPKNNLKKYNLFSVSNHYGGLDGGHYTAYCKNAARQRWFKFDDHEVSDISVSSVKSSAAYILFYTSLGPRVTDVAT
Outline: as §1

USP9X = USP9X (UniProt Q93008)
Chain of USP9X (Q93008 whole entry): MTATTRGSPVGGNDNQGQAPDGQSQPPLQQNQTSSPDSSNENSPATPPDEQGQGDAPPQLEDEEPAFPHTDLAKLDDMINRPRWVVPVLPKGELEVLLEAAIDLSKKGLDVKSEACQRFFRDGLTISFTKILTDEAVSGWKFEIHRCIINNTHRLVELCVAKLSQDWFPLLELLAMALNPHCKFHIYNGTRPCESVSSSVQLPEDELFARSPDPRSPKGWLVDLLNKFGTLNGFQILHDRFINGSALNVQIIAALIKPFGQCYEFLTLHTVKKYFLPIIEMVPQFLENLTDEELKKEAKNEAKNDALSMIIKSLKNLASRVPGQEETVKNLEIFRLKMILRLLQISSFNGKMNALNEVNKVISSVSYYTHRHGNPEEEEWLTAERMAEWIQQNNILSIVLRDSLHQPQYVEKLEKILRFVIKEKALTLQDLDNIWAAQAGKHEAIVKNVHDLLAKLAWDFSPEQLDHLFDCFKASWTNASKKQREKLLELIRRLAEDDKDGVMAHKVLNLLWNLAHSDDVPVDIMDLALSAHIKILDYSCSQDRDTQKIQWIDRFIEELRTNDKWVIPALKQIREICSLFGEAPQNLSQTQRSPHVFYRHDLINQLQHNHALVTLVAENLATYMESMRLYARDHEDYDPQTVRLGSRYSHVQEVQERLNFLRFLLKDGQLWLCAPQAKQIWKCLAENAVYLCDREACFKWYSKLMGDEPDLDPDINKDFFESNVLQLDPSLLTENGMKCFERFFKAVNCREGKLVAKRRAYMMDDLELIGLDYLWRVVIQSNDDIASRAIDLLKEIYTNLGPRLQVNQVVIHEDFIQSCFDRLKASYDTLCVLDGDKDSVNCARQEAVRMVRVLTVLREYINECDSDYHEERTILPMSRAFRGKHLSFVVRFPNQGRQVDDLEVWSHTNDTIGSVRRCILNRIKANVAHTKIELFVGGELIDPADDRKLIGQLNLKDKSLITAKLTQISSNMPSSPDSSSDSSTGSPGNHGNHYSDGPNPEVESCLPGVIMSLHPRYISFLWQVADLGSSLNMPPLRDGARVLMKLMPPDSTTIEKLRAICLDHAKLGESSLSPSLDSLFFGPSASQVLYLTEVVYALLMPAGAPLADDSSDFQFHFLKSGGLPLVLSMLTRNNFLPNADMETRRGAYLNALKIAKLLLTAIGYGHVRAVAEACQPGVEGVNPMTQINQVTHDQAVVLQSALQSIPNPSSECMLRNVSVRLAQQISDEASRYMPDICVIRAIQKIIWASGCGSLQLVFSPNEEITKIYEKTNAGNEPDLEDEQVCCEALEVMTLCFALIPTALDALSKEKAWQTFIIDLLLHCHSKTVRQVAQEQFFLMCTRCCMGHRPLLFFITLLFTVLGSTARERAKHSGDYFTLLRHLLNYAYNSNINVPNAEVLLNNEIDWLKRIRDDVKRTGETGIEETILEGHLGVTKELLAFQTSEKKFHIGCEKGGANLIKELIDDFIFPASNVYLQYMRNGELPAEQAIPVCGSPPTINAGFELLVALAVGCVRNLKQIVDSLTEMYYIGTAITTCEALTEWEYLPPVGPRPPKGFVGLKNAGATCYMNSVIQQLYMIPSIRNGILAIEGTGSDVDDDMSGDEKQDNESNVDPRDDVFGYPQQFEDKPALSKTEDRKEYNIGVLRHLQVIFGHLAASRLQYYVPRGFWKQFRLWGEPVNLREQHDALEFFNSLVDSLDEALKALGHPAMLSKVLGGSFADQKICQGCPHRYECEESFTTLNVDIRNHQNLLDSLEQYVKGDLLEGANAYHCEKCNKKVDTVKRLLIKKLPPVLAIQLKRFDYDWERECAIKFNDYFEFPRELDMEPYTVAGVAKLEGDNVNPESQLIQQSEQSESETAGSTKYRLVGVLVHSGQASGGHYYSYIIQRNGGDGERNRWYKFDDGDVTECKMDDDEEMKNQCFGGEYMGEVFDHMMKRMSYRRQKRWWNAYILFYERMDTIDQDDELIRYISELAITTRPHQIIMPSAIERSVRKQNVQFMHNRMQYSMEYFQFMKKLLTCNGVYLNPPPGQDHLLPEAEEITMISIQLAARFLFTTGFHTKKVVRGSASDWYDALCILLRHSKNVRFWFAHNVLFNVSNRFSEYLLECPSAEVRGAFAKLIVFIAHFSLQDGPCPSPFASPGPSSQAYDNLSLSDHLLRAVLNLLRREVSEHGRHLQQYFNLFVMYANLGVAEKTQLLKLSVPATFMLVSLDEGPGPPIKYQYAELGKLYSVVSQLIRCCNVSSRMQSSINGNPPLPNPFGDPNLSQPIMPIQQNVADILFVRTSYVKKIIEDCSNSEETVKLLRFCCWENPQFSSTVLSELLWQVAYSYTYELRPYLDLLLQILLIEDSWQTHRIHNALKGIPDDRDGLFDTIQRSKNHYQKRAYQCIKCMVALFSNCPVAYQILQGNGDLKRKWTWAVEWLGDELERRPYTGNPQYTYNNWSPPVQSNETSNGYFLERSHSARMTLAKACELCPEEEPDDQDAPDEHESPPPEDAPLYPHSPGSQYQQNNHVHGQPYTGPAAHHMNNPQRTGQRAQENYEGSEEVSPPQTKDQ
Outline: as §1

UniProt O00487 = biological target: UniProt O00487
Chain of UniProt O00487 (O00487 whole entry): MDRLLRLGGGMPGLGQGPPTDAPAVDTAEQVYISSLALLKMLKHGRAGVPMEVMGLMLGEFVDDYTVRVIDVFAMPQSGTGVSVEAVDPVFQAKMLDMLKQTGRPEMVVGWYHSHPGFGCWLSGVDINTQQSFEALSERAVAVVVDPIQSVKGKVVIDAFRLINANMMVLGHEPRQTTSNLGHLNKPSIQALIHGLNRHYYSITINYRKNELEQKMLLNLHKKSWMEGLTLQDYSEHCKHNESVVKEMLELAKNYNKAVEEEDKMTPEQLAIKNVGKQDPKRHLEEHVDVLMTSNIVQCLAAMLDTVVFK
Outline: as §1

Measured: log2 ratio of Biotin-Ahx-Ub-VS probe labelling

CC(=O)Nc1ccc(NC(=O)CCl)cc1
inactive: USP42 0.329 | USP46 -0.0429 | USP47 -0.31 | USP48 -0.256 | USP5 -0.0185 | USP54 0.408 | USP7 -0.267 | USP8 -0.236 | USP9X -0.118 | UniProt O00487 -0.167
